Assay results reported in PubChem BioAssay (NCI).
This is part of a sample that, as a whole, favours compounds with a hit. Of some 79,000 tested, about 15% had one in any assay. Values without a mark were called inactive. Activity calls are given as the source filed them. No stated cut-off is given here; in the data, active means growth inhibition above about 70%; inactive means the rest.

Key:
[1] = NCI Yeast Anticancer Drug Screen. Data for the rad50 strain (AID 155);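 further: 0% = growth of vehicle-only cultures of the same strain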; conditions: S. cerevisiae rad50 strain growth inhibition; at 50.0 µM; active compounds read high
Summary of the method: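 Relative growth inhibition (compound vs vehicle) was measured in yeast with a defined repair-gene alteration.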

[2] = NCI Yeast Anticancer Drug Screen. Data for the mec2-1 strain (AID 157); conditions: S. cerevisiae mec2-1 strain, at 50.0 µM, active compounds read high
Summary of the method: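 Strain: mec2-1 (DNA repair/cell cycle alteration). Compound exposure, then growth measured; inhibition expressed relative to vehicle.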

[3] = NCI Yeast Anticancer Drug Screen. Data for the sgs1 mgt1 strain (AID 161);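 further: 0% = growth of cultures given vehicle only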; conditions: S. cerevisiae sgs1 mgt1 strain, at 50.0 µM, active compounds read high
Summary of the method: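 Test agents were incubated with a DNA-repair-mutant yeast strain. Growth was then read and compared against vehicle-treated controls.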

[4] = NCI Yeast Anticancer Drug Screen. Data for the cln2 rad14 strain (AID 165);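 further: 0% = growth equal to vehicle treated cultures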; conditions: S. cerevisiae cln2 rad14 strain, at 50.0 µM, active compounds read high
Summary of the method: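 Compounds are applied to the cln2 rad14 yeast strain, and growth is then compared with that of vehicle-treated cultures to give inhibition.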

[5] = NCI Yeast Anticancer Drug Screen. Data for the bub3 strain (AID 167); conditions: S. cerevisiae bub3 mutant strain, at 50.0 µM, active compounds read high
Summary of the method: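 Screening used yeast with an engineered genetic alteration affecting cell cycle control. Compound-exposed cultures were compared with vehicle cultures, and reduced growth was taken as inhibition.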

[6] = NCI Yeast Anticancer Drug Screen. Data for the mlh1 rad18 strain (AID 175); conditions: S. cerevisiae mlh1 rad18 strain growth inhibition; at 50.0 µM; active compounds read high
Summary of the method: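 Read-out is yeast growth inhibition, calculated against vehicle-only controls. The compound was applied to a strain engineered with DNA damage repair alterations.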

Compound	growth inhibition [1]	growth inhibition [2]	growth inhibition [3]	growth inhibition [4]	growth inhibition [5]	growth inhibition [6]
O=c1c(Cc2ccccc2)coc2ccccc12	30.6%	14.6%	21.4%	-14.2%	27.5%	-1.5%
COC1C(/C=C/C(C)=O)OC2OC(C)(C)OC21 (stereo unspecified)	1.7%	1.35%	3.85%	-9.45%	2.3%	-1.55%
Cc1cc(-c2ccccc2)nc(Nc2nc3ccccc3o2)n1	9.2%	1.1%	10.6%	6.35%	-9.45%	-2.3%
CCCCc1ccc(NC(=O)c2cccnc2)cc1	3%	14.4%	36.5%	15.2%	-3.4%	27.6%
Cc1ccc(NC(=O)Oc2ccc(Br)cc2Br)c(Cl)c1	21.1%	17.9%	16.7%	-0.25%	-6.3%	41.6%
CC(=O)NNc1ccc(C(=O)O)cc1	13.2%	1%	1.85%	-13.4%	-2.7%	-2.4%
N#CCCC(CC#N)N1CCN(C(CC#N)CCC#N)CC1 (stereo unspecified)	-33.5%	-48.9%	-11.8%	-6.3%	-13.1%	-19.4%
CC1(C)[C@@H]2C[C@H]1C(Cc1cccc(C[C@H]3c4cc(-c5ccccn5)ncc4[C@H]4C[C@@H]3C4(C)C)c1)c1cc(-c3ccccn3)ncc12 (stereo partly specified)	-2.2%	-14.7%	4.95%	-7.7%	45.2%	-8.65%
O=C(/C=C/c1ccc(O)cc1)OC[C@@H](O)COC1OC(CO)C(O)C(O)C1O (stereo partly specified)	-5.8%	-5.05%	-4.35%	6.8%	8.2%	-3.65%
CCOC(=O)/C(N=O)=C(/C)O	13.8%	5.9%	4.8%	-7.95%	11.4%	11.3%
CC(=O)c1sc(-c2nc(C)c(C(=O)/C=C\c3ccc(/C=C\C(=O)c4sc(-c5nc(C)c(C(C)=O)s5)nc4C)cc3)s2)nc1C	-19.3%	-13.4%	-8.7%	-11.6%	3.95%	-14.4%
O=C1C(=S)Nc2c(F)cccc21	21.6%	51.4%	24.2%	39.6%	29.6%	31.9%
Cn1c(N)c(N=Cc2ccc(Cl)cc2)c(=O)n(C)c1=O	-9.2%	2.35%	-5.5%	-16.5%	-7.75%	-7.4%
CC(C)c1ccc2nc3ccc(C(=O)NCCN(C)C)cn3c(=O)c2c1	-15.8%	-0.25%	-10.4%	2.65%	-1%	9%
CC[O-].CC[O-].O=C([CH-]C(=O)c1ccccc1)CCCCCCCCC(=O)[CH-]C(=O)c1ccccc1.[Ti+4]	-37.5%	-22.3%	5.1%	13.2%	2.85%	0.5%
O=COCCc1ccccc1	-17.9%	-6.2%	8.35%	5.4%	-8.15%	3.7%
COc1ccc(NC(=O)c2c(Br)c(Br)c(Br)c(Br)c2C(=O)O)c(Cl)c1	92.5% (active)	88.7% (active)	92% (active)	83.5% (active)	90.3% (active)	95.2% (active)
CC(C)(C)c1ccc(C(O)(c2ccc(C(C)(C)C)cc2)c2ccc(C(C)(C)C)cc2)cc1	12.8%	-3.85%	-22.2%	8.25%	-19.9%	-34.3%
CC[n+]1ccc(-c2ccccc2)o1	3.6%	13.1%	2.25%	27.3%	28.4%	-4.75%
C1OC2OC3OCOC3C2O1 (stereo unspecified)	16.4%	2.85%	-2.1%	-58.2%	17%	-8.8%
O=C(Nc1ccc2ccccc2c1)OC1CCS(=O)(=O)C1 (stereo unspecified)	-0.75%	-3.9%	6.1%	20.4%	-1.8%	-8.25%

Compound	growth inhibition [1]	growth inhibition [2]	growth inhibition [3]	growth inhibition [4]	growth inhibition [5]	growth inhibition [6]
CN(C)CCC(/C=C/c1ccccc1)=N\Nc1ccccc1	19.6%	-14.9%	-11.9%	5.5%	-12.8%	36.5%
C[C@@H]1CC[C@@H](C)[C@](C)(CCc2ccoc2)C/C=C\C=C/1C(=O)O	85.2% (active)	85.8% (active)	73.8% (active)	84.7% (active)	68.8%	78.2% (active)
O=C(Cc1ccccn1)c1cccnc1	-1.15%	-9.7%	-4.75%	-27.2%	-17%	-4.25%
COc1cc([N+](=O)[O-])ccc1C(=O)NC(CCC(=O)O)C(=O)O (stereo unspecified)	-12.6%	-19.9%	19.1%	-20.4%	28.6%	-22.1%
OC1CC2CCCC2CC1O (stereo unspecified)	-9.45%	-29.7%	-6.95%	6.35%	-9.65%	-0.75%
CCOC(=O)C(/C=C/C(C)C)(CC)C(=O)OCC	-8.75%	11.2%	8.2%	44.8%	-6.95%	24.4%
CCOC(=O)/C(OC(C)=O)=C1/C=C(C(=O)c2ccccc2)CCC1	7.8%	25.2%	11.9%	-4.1%	27.1%	7.4%
Cc1ccc2cc(N)ccc2c1	-2.9%	8.05%	2.9%	-9.85%	20.1%	23.1%
CCOc1ccc(NS(=O)(=O)c2ccc(F)cc2)cc1	-27.4%	-21.3%	-26.9%	-6.2%	-24.1%	3.05%
COc1ccc(NC2C(=O)C3(C)CCC2C3(C)C)cc1 (stereo unspecified)	-17.2%	-10.9%	-8.25%	-49.3%	12.2%	-41.1%
CC[N+](C)(C)CCOP(=O)(c1ccccc1)c1ccccc1	2.4%	6.35%	-15.1%	4.6%	-2.2%	9.5%
O=C1OC(c2ccccc2)=N/C1=C\c1ccco1	-2.95%	-19.3%	-24.4%	19.6%	-22.2%	23.6%
Cn1c(=O)c2c(ncn2C2C(=O)NNC2=O)n(C)c1=O	-7.15%	-8.45%	-17.2%	2.35%	7.55%	0.9%
Cc1cc(Cl)ccc1NC(=O)/C(Cc1nc2ccc(C(=O)c3ccccc3)cc2[nH]c1=O)=N/NC(=O)c1ccncc1	21.9%	17.1%	1.45%	-33.7%	4.7%	16.1%
Cc1c(C)c(C(C)O)c(C)c(C(C)O)c1C (stereo unspecified)	4.55%	5.65%	17.6%	21.6%	11.7%	18.6%
O=C1CCCCC(=O)Nc2ccc3nc4ccccc4c(c3c2)SCCCCCCCCSc2c3ccccc3nc3ccc(cc23)N1	-13.4%	-9.65%	2.55%	-6.05%	-2.3%	-4.2%
CCC(=O)Nc1cc([N+](=O)[O-])cc([N+](=O)[O-])c1	8.1%	-7.3%	-13.3%	-32.5%	-36.9%	-23.6%
CN(C)c1ccc(-c2c3ccc(Cl)cc3nc3ccc(Br)cc23)cc1	-1.3%	-1.9%	-18.1%	-4.3%	-1%	-8.9%
COc1ccc(CCN=C(N)CCl)cc1	11.8%	10.8%	7.4%	6.65%	18.9%	-2%
COC1=CC(=O)c2ccc(C(C)C)cc2C1(C)C1=NC(C)(C)CO1 (stereo unspecified)	-1.55%	-14.4%	-0.85%	16.8%	-6.45%	-9.8%
